ABCB6 inh 2: blocks the human ABCB6 transporter; fluorescence ratio to DMSO, % at 10 µM; AID 602162; 360,000 tested, 0.19% active; Q9NP58; K562-ABCB6 porphyrin accumulation, flow cytometry, 1 h; stronger effect = lower value;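 active means fluorescence ratio to DMSO below 75%, the collection mean minus 3 SD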;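 further: signal is porphyrin accumulated inside mitochondria; 100% equals median channel fluorescence of DMSO control wells; lower ratio means ABCB6 inhibition with less porphyrin fluorescence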
Target sequence (Q9NP58 whole entry, looked up): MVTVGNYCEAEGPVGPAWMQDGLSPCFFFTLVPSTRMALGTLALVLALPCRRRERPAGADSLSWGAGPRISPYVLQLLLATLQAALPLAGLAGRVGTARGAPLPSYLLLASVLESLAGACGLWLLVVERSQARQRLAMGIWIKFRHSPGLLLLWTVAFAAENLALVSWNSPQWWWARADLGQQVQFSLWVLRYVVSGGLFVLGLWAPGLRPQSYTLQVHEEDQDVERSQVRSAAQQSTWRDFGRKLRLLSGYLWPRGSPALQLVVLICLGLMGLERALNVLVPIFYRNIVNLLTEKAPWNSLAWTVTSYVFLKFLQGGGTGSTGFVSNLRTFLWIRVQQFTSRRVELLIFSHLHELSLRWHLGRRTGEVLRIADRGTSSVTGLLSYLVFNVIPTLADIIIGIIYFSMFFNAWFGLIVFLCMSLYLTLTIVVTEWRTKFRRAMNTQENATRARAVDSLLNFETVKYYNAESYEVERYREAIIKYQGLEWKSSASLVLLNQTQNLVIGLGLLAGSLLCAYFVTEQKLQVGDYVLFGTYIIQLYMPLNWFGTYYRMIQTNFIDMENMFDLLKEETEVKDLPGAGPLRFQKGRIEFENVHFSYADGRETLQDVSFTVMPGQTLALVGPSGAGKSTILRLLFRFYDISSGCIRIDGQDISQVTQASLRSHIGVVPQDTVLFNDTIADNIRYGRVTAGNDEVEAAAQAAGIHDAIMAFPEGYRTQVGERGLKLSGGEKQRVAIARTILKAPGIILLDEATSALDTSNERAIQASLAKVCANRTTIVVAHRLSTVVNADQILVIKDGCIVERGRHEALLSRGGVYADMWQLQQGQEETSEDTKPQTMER
MEKK2mut PB1 HTS: signal of MEK5 binding to mutant human MEKK2 PB1 domain; 290,000 tested, 0.35% active; bead flow cytometry, Alexa488-MEK5 binding to MEKK2 mutant; percent response, % at 10 µM; in the data active means percent response above about 24%, passing the limit was not always enough
CRFR2-BP antag: blocks CRF-induced signaling of the CRF-BP/CRF-R2 complex; HEK293 CRF-R2/CRF-BP, CRF-induced calcium fluorescence; inhibition, % at 11.8 µM; 350,000 tested, 0.59% active;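 active means inhibition of the ligand-induced calcium signal above about 50% at the single tested concentration, limit read from the data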
MEKK2 WT-MEK5: raises or lowers MEK5 binding to wildtype human MEKK2 PB1 domain | Q9Y2U5 | bead flow cytometry, Alexa488-MEK5 binding to MEKK2 WT; actives lie on both sides | binding response (% of control), % at 10 µM | 290,000 tested, 1.1% active | AID 1531; in the data active means binding response below about 67% or above about 130%
CRFR2-BP ag: agonists of human CRF-binding protein/CRF-R2 receptor complex; HEK293 CRF-R2/CRF-BP, calcium dye fluorescence (FLIPR); percent of saturating CRF peptide response; activation, % at 13.2 µM; 350,000 tested, 0.46% active; AID 588473;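 active means activation of at least 50%, plus an integration ratio under a set limit after plate pattern correction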;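 further: plate controls were neutral control wells without compound for no effect and CRF at EC100 for full effect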
MEKK3 PB1 HTS: raises or lowers MEK5 binding to the human MEKK3 PB1 domain; binding response (% of control), % at 10 µM; bead-based flow cytometry, Alexa488-MEK5 binding to MEKK3; actives lie on both sides; 0 = blocked by unlabeled MEK5, 100 = vehicle; 290,000 tested, 1.4% active; AID 1529;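 active means binding response more than 3 SD above or below the average of its plate-row segment, actives on both sides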;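 further: Alexa488 bead fluorescence after subtracting the streptavidin-only scavenger bead signal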
* = called active by the depositor; . = no result given; [ ] = another dose, or the depositor's remark. Shown are actives, neighbours in structure and some others; about 2.9% of the full set was active somewhere.

SMILES	ABCB6 inh 2	MEKK2mut PB1 HTS	CRFR2-BP antag	MEKK2 WT-MEK5	CRFR2-BP ag	MEKK3 PB1 HTS
CS(=O)(=O)Nc1cccc(C2=NN(S(C)(=O)=O)C(c3ccc4c(c3)OCO4)C2)c1 (stereo not drawn)	101	29	1	26*	0	111
C=CCn1c(COc2ccc(F)cc2)nnc1SCC(=O)NC1CCS(=O)(=O)C1 (stereo not drawn)	71*	.	1	.	-1	.
CNc1ccc(-c2cc(OC)ccc2OC)cn1	98	.	.	.	.	.
O=S(CC(O)(c1ccccc1)c1ccccc1)CC(O)(c1ccccc1)c1ccccc1	95	.	-11	.	-4	.
CSCCC(NC(=O)c1ccccc1Cl)C(=O)N1CCN(C(c2ccccc2)c2ccccc2)CC1 (stereo not drawn)	95	-12	-7	82	2	95
CCc1sc(N(C(=O)Cc2ccccc2)c2ccccc2)nc1-c1ccccc1	108	-5	-6	95	2	95
CCOC(=O)c1c(-c2ccccc2)csc1NC(=O)/C(C#N)=C\c1ccc(O)c(OC)c1	711	.	-51	.	132*	.
Cc1ccc2nc(-c3ccc(O)cc3)oc2c1	94	4	17	108	-1	108
CCN1CCN(c2cc(C)c3cc(NC(=S)NCCN(C)C)ccc3n2)CC1	97	13	1	125	1	106
CCS(=O)(=O)N1N=C(c2cccc(NS(C)(=O)=O)c2)CC1c1cccs1 (stereo not drawn)	107	24*	-4	.	3	13*[inhibitor]
Cc1ccc(C)c(N2CCN(C(=O)Cc3cn(C)c4ccccc34)CC2)c1	99	4	3	113	-1	111
OC(c1ccc(Cl)cc1)c1ncc(-c2ccc(Oc3ccccc3)cc2)[nH]1 (stereo not drawn)	92	.	.	.	.	.
COc1ccc(C2=Nc3ccccc3C2(O)CCN2C(=O)c3ccccc3C2=O)cc1 (stereo not drawn)	96	.	67*	.	31	.
COC(=O)[C@]1(C)N[C@H](c2ccc(-c3ccc(Cl)c(Cl)c3)c(OC)c2)[C@@H]2C(=O)N(C)C(=O)[C@@H]21	96	.	1	.	10	.
CNC(=S)Nc1ccc2nc(C)oc2c1	92	-24	-11	72	0	69
Cc1cc(C)n(C(=O)CNC(=O)c2ccccc2Br)n1	95	2	97*	101	-1	100
CC(C)c1nc2c(c(=O)c3ccccc3n2C)c(=O)n1CCc1ccccc1	102	-3	11	102	72*	100
O=C(N/N=C\c1c(O)ccc2ccccc12)c1cncc(Br)c1	105	5	-113	95	167*	100
CS(=O)(=O)Nc1cccc(C2=NN(C(=O)CCCC(=O)O)C(c3cccs3)C2)c1 (stereo not drawn)	98	0	1	97	0	98
Clc1ccc(-c2nc(NCCCN3CCOCC3)c3ccccc3n2)cc1	90	5	-15	126	-1	103
COc1ccc(C(C)NC(=O)c2ccccc2Br)cc1OC (stereo not drawn)	108	-7	-6	101	0	97
CC1(C)CC[C@]2(C(=O)O)CC[C@]3(C)C(=CCC4[C@@]5(C)CC[C@H](O)C(C)(C)C5CC[C@]43C)C2C1 (stereo partly drawn)	95	2	9	93	-2	99
CCN(CC)CCCNc1nc(SC)nc2sc3c(c12)CCN(C)C3	.	30*	.	153*	.	99
CCOc1ccc(CCNC(=O)C2CCCN(c3ncnc4c3nc3n4CCCCC3)C2)cc1 (stereo not drawn)	97	3	115*	99	-2	98
CCc1ccc(-c2cc(C)no2)cc1S(=O)(=O)Nc1ccc(Cl)cn1	93	0	57*	104	1	99
Cc1ccc(C2C=C(c3ccccc3)Nc3nc(N4C(=O)CCC4=O)nn32)cc1 (stereo not drawn)	100	-4	-1	96	81*	103
CCC(c1ccccc1)c1noc(CCN(CC)CC)n1 (stereo not drawn)	101	.	20	.	1	.
O=S(=O)(NC1CCCCC1N1CCN(c2ccc(F)cc2)CC1)c1ccc(Cl)cc1 (stereo not drawn)	94	-4	-79	103	105*	105
